# Screening results: PubChem BioAssay, National Center for Advancing Translational Sciences (NCATS)
# The list is not random: actives were taken first. Their share in the collection is about 3.8%.
# TrxR1 inh – rat TrxR1 inhibition; AID 588453; 1% of 390,000 active; recombinant rTrxR1, NADPH fluorescence consumption, selenite substrate; Potency, µM (highest dose often 114 µM), for inactives: at the highest dose activity change, negative = inhibition, usual class: inhibitors; note: nearly all actives have a fitted effect of over 65% in size
#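 Rat TrxR1 (90 nM in the dispensed reagent) was pre-reduced with 400 uM NADPH for 5 min at room temperature, then incubated with compound for 15 min. After 400 uM selenite was added, NADPH fluorescence (Ex 340/Em 450 nm) was followed for 8 min.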
# VDR inh – vitamin D3 receptor (human) inhibition | VDR-SRC2-3 peptide fluorescence polarization, 2 h | Potency, µM, without a hit: max response, negative = inhibition, most hits filed as inhibitors | P11473 | 0.93% of 400,000 active
#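 Measured by FP: displacement of SRC2-3 coactivator peptide from VDR by library compounds, following a two-hour ambient incubation.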
# TrxR1 substrate – rat thioredoxin reductase 1 substrate activity | O89049 | purified TrxR1 substrate turnover, NADPH consumption readout | Potency, µM (highest dose often 114 µM), inactives show at the top dose activity change, negative = substrate turnover | 0.01% of 390,000 active | AID 588456; note: nearly all actives have a fitted effect of over 50% in size
#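 Rat TrxR1, dispensed at 90 nM, was prereduced with 400 uM NADPH (final) for 5 min at ~22 deg C, then incubated with compound 15 min before 400 uM selenite. A first-read NADPH fluorescence drop versus no-compound background flagged substrates.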
# GCN5L2 inh – GCN5L2 (KAT2A) acetyltransferase inhibition; 0.21% of 390,000 active; Q92830; AID 504327; Potency, µM (top dose mostly 58.9 µM), without a hit: at the top dose activity change, negative = inhibition, usual class: inhibitors; GCN5L2 HAT assay, ThioGlo1 CoA-SH fluorescence
#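 GCN5L2 (20 nM) in 50mM HEPES pH 7.5, 0.1mM EDTA, 0.01% Tween-20 preincubated 15 min with compounds at room temperature. Reaction started with H3(1-25) 75uM, acetyl-CoA 70uM, ThioGlo1 50uM; CoA-thiol fluorescence (Ex340/Em540) read at 0 and 20 min.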
# GLS inh – glutaminase GLS (human) inhibition; 0.21% of 410,000 active; Potency, µM (highest dose often 45.5 µM), without a hit: top-dose activity change, negative = inhibition, most hits filed as inhibitors; GLS enzymatic activity, qHTS titration; O94925; AID 624170
# Target sequence (O94925 whole entry, looked up): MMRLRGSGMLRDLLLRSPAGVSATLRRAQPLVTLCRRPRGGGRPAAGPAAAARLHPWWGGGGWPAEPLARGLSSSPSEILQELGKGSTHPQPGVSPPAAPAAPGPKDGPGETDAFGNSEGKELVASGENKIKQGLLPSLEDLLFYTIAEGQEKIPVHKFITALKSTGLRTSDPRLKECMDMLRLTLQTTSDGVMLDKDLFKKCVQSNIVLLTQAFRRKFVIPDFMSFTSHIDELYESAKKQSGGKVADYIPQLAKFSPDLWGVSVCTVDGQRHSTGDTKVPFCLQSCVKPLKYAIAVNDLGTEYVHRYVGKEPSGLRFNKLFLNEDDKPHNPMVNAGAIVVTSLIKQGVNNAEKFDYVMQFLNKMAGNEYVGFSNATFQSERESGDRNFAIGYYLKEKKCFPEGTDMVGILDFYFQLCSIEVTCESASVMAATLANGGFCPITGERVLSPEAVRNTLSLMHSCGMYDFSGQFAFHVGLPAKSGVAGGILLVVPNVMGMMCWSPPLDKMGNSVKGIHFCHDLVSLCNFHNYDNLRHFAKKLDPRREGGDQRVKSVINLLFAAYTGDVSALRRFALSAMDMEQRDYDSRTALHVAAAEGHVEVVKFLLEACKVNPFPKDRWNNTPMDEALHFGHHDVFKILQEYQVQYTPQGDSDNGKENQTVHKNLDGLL
#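 Compounds were pin-transferred onto hKGA, after which L-glutamine (1 mM solution) and a detection mix of glutamate oxidase, HRP and Amplex Red were added. Initial and 30 min RT fluorescence reads were collected.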
# Sfp inh – Sfp phosphopantetheinyl transferase inhibition; Potency, µM, for inactives: largest response in the series, negative = inhibition, actives largely listed as inhibitors; Biochemical Sfp PPTase activity, qHTS; AID 1490; 3.5% of 310,000 active;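 note: the enzyme is Sfp with the accession as filed and its product quenches rhodamine fluorescence; 0% = enzyme reaction without inhibitor and -100% = no enzyme wells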
#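 Sfp 15 nM + cpd, 15 min RT; start w/ rhodamine-CoA 5 uM, BHQ-2-YbbR 12.5 uM (final); 50 mM Hepes pH 7.6, 10 mM MgCl2, 0.01% NP-40, 0.01% BSA; read 525/598 nm at 0 and 30 min.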
# * marks the source's active call; other numbers are inactive results; u = inconclusive; x = no result shown; ! = a repeat was not active; [ ] = dose if it differs, or a comment. Calls come from the whole dose curve; as a rule, active = well fitted curve in the direction sought with a large enough effect; inconclusive = small, poorly fitted or top-dose-only effect, or another doubt; inactive = no such curve, though single readings can be large; an effect the other way counts as inactive or inconclusive. Unless noted, % is set by controls: 0 for no effect and ±100 for the full control effect; potency is the fitted concentration of half-maximal effect.
SMILES,TrxR1 inh,VDR inh,TrxR1 substrate,GCN5L2 inh,GLS inh,Sfp inh
COCCNC(=O)C(=O)Nc1cccc(Br)c1,22%,-4%,10%,2%,u,23%
c1cc2c3c(cccc3c1)NC1(CCCC1)N2,-8%,-21%,52%[57.1 µM],x,u,x
NNc1nc2c(F)cc(F)cc2s1,7%,0%,4%,-1%,27%,-20%
CC(C)c1ccccc1NC(=O)CNCCc1ccc(C(F)(F)F)cc1,23%,-10%,-8%,16%,-2%,79µM*
CCOc1ccc(C(=O)Nc2cc(C)ccn2)cc1,18%[57.1 µM],35µM*,2%[57.1 µM],-2%,u,4%
N[C@@H](C(=O)O)c1ccc(C(=O)O)c(O)c1,x,2%,x,-5%,x,12%
CC12C=CC3(CN(Cc4ccccc4)C(=O)C3C1C(=O)NCc1ccco1)O2 (stereo not drawn),56µM*,-2%,8%,-8%,3%,-6%
O=S(=O)(NCc1ccccc1)c1ccc(S(=O)(=O)NCC2CCCO2)cc1 (stereo not drawn),1.4µM*,-12%,-5%[57.1 µM],-1%,0%,14%
CCCC(=O)C1=C(N2CCCC2)CC(C)(C)C(C(=O)OC)C1=O (stereo not drawn),11%,-9%,2%,-3%,0%,-5%
O=C(CN1C(=O)C2CCCCC2C1=O)Nc1nc(-c2ccccn2)cs1 (stereo not drawn),-37%[57.1 µM],-8%,-5%[11.4 µM],-10%,-15%,16µM*
CC(C)CN(CC(C)C)C(=O)CN1C(=O)NC2(CCCc3ccccc32)C1=O (stereo not drawn),-4%[57.1 µM],0%,-1%[57.1 µM],-2%,-6%,18%
COCC(=O)Nc1ccc(C)c(Cl)c1,17%[57.1 µM],-7%,9%[57.1 µM],-9%,-3%,-5%
C#CCOCCOCCOCCNc1nc(N2CCN(C(=O)[C@H](CCCCN)n3cc(C(N)CC(C)C)nn3)CC2)nc(N2CCN(C(=O)[C@H](CCC(=O)O)n3cc(C(N)[C@H](C)CC)nn3)CC2)n1 (stereo partly drawn),18µM*,-17%,10%,-2%,1%,5%
CC1(C)Cc2c(sc3ncnc(NN)c23)CO1,19%,3%,3%,2%,-9%,40µM*
COc1ccccc1CCNC(=O)C1CCCO1 (stereo not drawn),7%,15%,2%,1%,-1%,5%
Cc1cc2nc(-c3ccccc3)c(CC3CCCCC3)n2c(C)c1Br,x,x,x,x,-1%,x
Brc1ccc(C2Nc3cccc4cccc(c34)N2)o1,25µM*,-26%,3%,-10%,28%,u
CC(C)(C)c1ccc(C(=O)Nc2ccc(NC(=O)c3ccc(Cl)c(Cl)c3)cc2)cc1,1%,-16%,4%,8%,-3%,x
O=C(NCc1ccccn1)C(=O)NCc1ccccn1,26%,-6%,8%,4%,1%,56µM*
O=C1/C(=C/c2ccncc2)CCc2ccccc21,u,u,0%,-17%,-13%,10%
COc1ccccc1N1CCN(/N=C/c2cc(OC)c(O)c(OC)c2)CC1,-6%,3%,0%,-2%,-9%,40µM*
Cc1occc1C(=O)NCc1ccc2c(c1)OCO2,-7%,16%,-4%,-2%,0%,2%
O=C(Oc1ccc(C(=S)N2CCOCC2)cc1)c1ccccc1F,10%,u,2%,-23%,0%,25µM*
Cc1cc(C)c(S(=O)(=O)c2ccccc2)c(Cl)n1,9%[57.1 µM],-4%,-6%,1%,-21%,-1%
CC1(C)CC(=O)C(C(c2ccco2)C2C(=O)CC(C)(C)CC2=O)C(=O)C1,u,u,-2%,-19%,15%,50µM*
SMILES,TrxR1 inh,VDR inh,TrxR1 substrate,GCN5L2 inh,GLS inh,Sfp inh
O=C(/C=C/c1ccccc1)NCc1ccc2c(c1)OCO2,20%,26%,3%,0%,1%,15%
CCOCCCNC(=O)CN1C(=O)COc2ccc(S(=O)(=O)N3CC(C)CC(C)C3)cc21 (stereo not drawn),15%,-19%,4%,-14%,-1%,9%
Cc1ccc(NC(=O)CC2S/C(=N/c3nccs3)N(C)C2=O)c(C)c1 (stereo not drawn),15%[57.1 µM],2%,-4%,0%,13%,-5%
O=C1C=CC2=C3c4cc(O)c(O)cc4C[C@]3(O)COC2=C1,x,11µM*,x,-5%,x,-109%
Cc1ccc2nc(-c3cccc(-c4nc5ccc(C)cc5o4)n3)oc2c1,26%,50µM*,5%,x,x,x
COc1ccc(/C=N/NC(=O)c2nn(-c3ccccc3)c(=O)c3c(N)scc23)cc1,-18%,u,-11%,u,4%,7.1µM*
O=[N+]([O-])c1ccc(N2CCCCC2)s1,u,-17%,-26%,u,-8%,50µM*
Cc1ccccc1-c1nn2c(-c3ccccc3)nnc2s1,16%[57.1 µM],-4%,10%[57.1 µM],-4%,13%,56µM*
CC(=C\c1ccco1)/C=C1/SC(=S)N(CC(=O)O)C1=O,u,6%,-23%,-10%,-1%,28µM*
COc1ccc(/C=N/NC(=O)Cn2nc(C)c([N+](=O)[O-])c2C)cc1,1%[57.1 µM],u,6%[57.1 µM],-2%,-4%,-2%
Cc1ccc(S(=O)(=O)CCSc2cccc(C(=O)Nc3ccccc3C(=O)O)c2)cc1,48%,79µM*,-7%,-2%,23%,-10%
CCc1ccc(Nc2n[n+](-c3ccccc3)c(-c3ccc(C(=O)O)cc3)s2)cc1,3%,2%,4%,1%,2%,45µM*
S=C(Nc1ccccc1)Nc1nc2ccccc2n1CCOc1ccc(Cl)cc1,-26%,-8%,-15%,-11%,2%,u
O=S(=O)(c1ccc2[nH]c3c(c2c1)CCCC3)N1CCCCC1,u,89µM*,-5%,-17%,-1%,-7%
C=CCOn1c(C)c(C(C)=O)c2c3nonc3ccc21,0%,0%,15%,-5%,0%,4%
CC(C)CNC(=O)CC(=O)N/N=C/c1ccc(Br)cc1,12%,-9%,4%,-4%,2%,18%
Nc1ccccc1N=c1ssnc1Cl,10%,u,14%,28µM*,-9%,1.6µM*
COc1ccccc1NC(=S)NCc1ccco1,-39%,4%,-9%,-16%,-7%,56µM*
Nc1cc(C(=O)O)ccc1Sc1ccccc1C(=O)O,5%[11.4 µM],u,6%[11.4 µM],-26%,9%,16µM*
